Measurements: PubChem BioAssay (NCATS)
Values without a mark were called inactive. Records with an inconclusive call do not appear. Entries that show only a call come without a potency. Active and inactive are the calls of the source. Unless noted, calls follow the shape of the dose curve; as a rule, active = well fitted curve in the direction sought with a large enough effect; inconclusive = small, poorly fitted or top-dose-only effect, or another doubt; inactive = no such curve, though single readings can be large; an effect the other way counts as inactive or inconclusive. Residues, ends and D or L forms follow the SMILES beside them. *: point of attachment. Cbz = O=C(OCc1ccccc1)*

Key:
[1] = NS1 protein of Zika virus - qHTS assay to identify small molecule inhibitors in human HEK 293 cells (AID 1347053); also: nearly all actives have a fitted effect of over 55% in size
Summary of the method: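 TR-FRET signal from two anti-ZIKV NS1 antibodies quantified NS1 in HEK 293 cells 24 h after MR766 infection at MOI = 0.5; compounds were added 1 h before virus. Uninfected cells and infected cells defined the NS1 normalization range.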

[2] = molecular target: T1, Tyrosine-protein phosphatase non-receptor type substrate 1 (Homo sapiens) + Leukocyte surface antigen CD47 (Homo sapiens) (UniProt P78324+Q08722); experiment: CD47-SIRPalpha protein protein interaction - LANCE assay qHTS validation (AID 1347057; active = well fitted curve in the direction sought with a large enough effect in the signal ratio, with a control signal flat, not every such curve was filed as active; the % refers to the signal ratio)
T1 sequence (P78324 whole entry, looked up, the tested form may be a part): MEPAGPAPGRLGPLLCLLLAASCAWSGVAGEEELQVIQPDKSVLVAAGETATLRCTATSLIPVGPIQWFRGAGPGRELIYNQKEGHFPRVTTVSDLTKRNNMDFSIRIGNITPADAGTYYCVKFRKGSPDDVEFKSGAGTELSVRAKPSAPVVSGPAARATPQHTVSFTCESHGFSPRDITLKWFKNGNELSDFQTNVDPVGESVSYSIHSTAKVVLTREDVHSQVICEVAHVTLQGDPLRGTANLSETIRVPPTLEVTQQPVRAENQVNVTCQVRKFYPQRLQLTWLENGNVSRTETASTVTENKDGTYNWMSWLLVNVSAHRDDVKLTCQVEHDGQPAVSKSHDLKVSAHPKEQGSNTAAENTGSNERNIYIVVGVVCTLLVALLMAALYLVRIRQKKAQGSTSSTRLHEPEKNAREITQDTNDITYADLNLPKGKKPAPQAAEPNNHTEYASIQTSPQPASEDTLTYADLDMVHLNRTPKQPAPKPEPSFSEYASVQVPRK
T1 sequence (Q08722 whole entry, looked up, the tested form may be a part): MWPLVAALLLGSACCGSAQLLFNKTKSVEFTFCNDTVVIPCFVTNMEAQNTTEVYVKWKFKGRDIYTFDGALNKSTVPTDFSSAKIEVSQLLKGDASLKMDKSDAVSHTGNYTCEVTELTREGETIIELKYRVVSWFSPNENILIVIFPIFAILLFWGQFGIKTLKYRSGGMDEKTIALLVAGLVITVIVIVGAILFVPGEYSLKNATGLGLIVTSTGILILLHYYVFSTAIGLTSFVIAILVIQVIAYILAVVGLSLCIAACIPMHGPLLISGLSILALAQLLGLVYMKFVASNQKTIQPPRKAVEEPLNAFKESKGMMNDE
Summary of the method: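 Inhibition of soluble CD47/SIRPalpha ectodomain association by titrated compounds, measured as 665/615 nm time-resolved FRET ratio after sequential 30 min room-temperature incubations.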

[3] = molecular target: T1, Tyrosine-protein phosphatase non-receptor type substrate 1 (Homo sapiens) + Leukocyte surface antigen CD47 (Homo sapiens); experiment: CD47-SIRPalpha protein protein interaction - HTRF assay qHTS validation (AID 1347058; active = well fitted curve in the direction sought with a large enough effect in the signal ratio, not every such curve was filed as active; the % refers to the signal ratio)
Summary of the method: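 Soluble extracellular domains (6His-CD47, Avi-tag-biotinylated SIRPalpha) in PBS pH 7.4 with 0.05% IGEPAL CA-630. Compounds were preincubated 30 min at RT with CD47 and anti-His-Eu, then SIRPalpha and SAV-XL665 were added. TR-FRET 665/615 ratio.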

[4] = molecular target: T1, Tyrosine-protein phosphatase non-receptor type substrate 1 (Homo sapiens) + Leukocyte surface antigen CD47 (Homo sapiens); experiment: CD47-SIRPalpha protein protein interaction - Alpha assay qHTS validation (AID 1347059);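 also: bead proximity luminescence from CD47 binding SIRPalpha after compound preincubation with SIRPalpha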
Summary of the method: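 AlphaScreen signal between CD47-His (12.5 nM) and biotin-SIRPalpha (25 nM) soluble extracellular domains, bead-captured via Ni-NTA and streptavidin. Compounds, in 7-point titrations, met SIRPalpha 30 min before CD47; PBS pH 7.4 with 0.05% IGEPAL.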

[5] = molecular target: Parathyroid hormone/parathyroid hormone-related peptide receptor (Homo sapiens) (UniProt Q03431); experiment: qHTS for PTHR1 Agonists: Optimization Screen against the NCGC LOPAC library (AID 1347079);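 also: GloSensor cAMP luminescence in HEK-293 GP2 cells expressing human PTHR1 with IBMX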
Chain of Parathyroid hormone/parathyroid hormone-related peptide receptor (Homo sapiens) (Q03431 whole entry, looked up): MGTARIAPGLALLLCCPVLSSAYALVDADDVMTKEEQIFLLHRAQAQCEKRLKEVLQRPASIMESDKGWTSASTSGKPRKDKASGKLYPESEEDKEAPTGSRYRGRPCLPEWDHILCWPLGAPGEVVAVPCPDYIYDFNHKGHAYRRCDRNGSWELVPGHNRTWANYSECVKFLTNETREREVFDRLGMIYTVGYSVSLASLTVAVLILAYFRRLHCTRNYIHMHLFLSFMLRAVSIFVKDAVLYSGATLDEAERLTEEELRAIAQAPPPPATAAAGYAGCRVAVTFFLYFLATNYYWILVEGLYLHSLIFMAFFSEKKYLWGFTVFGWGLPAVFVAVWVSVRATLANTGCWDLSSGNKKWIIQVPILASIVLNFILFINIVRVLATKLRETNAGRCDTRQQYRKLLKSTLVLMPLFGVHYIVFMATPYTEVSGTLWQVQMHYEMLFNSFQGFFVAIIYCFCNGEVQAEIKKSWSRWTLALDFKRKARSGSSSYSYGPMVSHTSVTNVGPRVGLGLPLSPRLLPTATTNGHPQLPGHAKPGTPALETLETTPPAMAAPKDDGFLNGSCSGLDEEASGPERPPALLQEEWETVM
Summary of the method: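 HEK-293 GP2 cells, PTHR1 + GloSensor cAMP; 3000 cells/well, o/n. Luciferin + IBMX 0.5mM each (stock), 1 hr 37C. Cpd titration, 1 hr 37C. Lum after 15 min RT. Ctrl M-PTH(1-15) top 10uM.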

[6] = molecular target: N-terminal Xaa-Pro-Lys N-methyltransferase 1 (Homo sapiens) (UniProt Q9BV86); experiment: qHTS Assay for Inhibitors of N-terminal methyltransferase 1 (NTMT1): LOPAC validation of the NTMT1 SAHH-coupled ThioGlo3 Assay (AID 1347143);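 also: SAH from peptide methylation measured as thiol fluorescence via SAHH coupling and ThioGlo3; nearly all actives have a fitted effect of over 70% in size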; also: potency is read from the fitted curve at half-maximal effect
Chain of N-terminal Xaa-Pro-Lys N-methyltransferase 1 (Homo sapiens) (Q9BV86 whole entry, looked up): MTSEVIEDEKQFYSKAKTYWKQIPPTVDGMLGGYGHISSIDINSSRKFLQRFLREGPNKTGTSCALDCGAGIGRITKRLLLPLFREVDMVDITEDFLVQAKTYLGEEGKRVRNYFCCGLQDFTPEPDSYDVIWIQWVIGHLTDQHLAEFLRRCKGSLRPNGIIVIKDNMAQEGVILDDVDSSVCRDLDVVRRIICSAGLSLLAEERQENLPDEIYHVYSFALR
Summary of the method: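 NTMT1 125nM + cpds (various conc.), 1 min RT; add SAM 100uM/SAHH 10uM/ThioGlo3 15uM (addition mix). SAHH-coupled thiol detection, Ex340/Em450, t0 and 30 min RT; signal normalized to background. LOPAC 1280-cpd pilot.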

[7] = test system: Zika virus NS2B-NS3 protease (unlinked); experiment: Optimization of GU AMC qHTS for Zika virus inhibitors: Unlinked NS2B-NS3 protease assay (AID 1347151); also: nearly all actives have a fitted effect of over 80% in size
Summary of the method: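 Fluorescence read-out (340 nm ex / 450 nm em) of AMC peptide cleavage, taken immediately and after 15 min at room temperature (~20% conversion). Enzyme was the unlinked NS2B–NS3 complex at 25 nM in Tris pH 8.0 buffer.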

[8] = test system: Zika virus NS2B-NS3 protease; experiment: Primary screen GU AMC qHTS for Zika virus inhibitors (AID 1347154); also: nearly all actives have a fitted effect of over 70% in size
Summary of the method: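 Fluorogenic AMC-substrate cleavage by noncovalent NS2B-NS3 protease complex (25 nM, pH 8.0 Tris buffer with Tween 20) followed for 15 minutes at room temperature (~20% conversion). Percent inhibition from ex340/em450 signal change, fitted by 4-parameter Hill equation.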

[9] = molecular target: Lysine-specific demethylase 5B (Homo sapiens) (UniProt Q9UGL1); experiment: Optimization screen for KDM5B Histone Demethylases FDH coupled qHTS against the LOPAC library (AID 1347166); settings: KDM5B demethylation, FDH-coupled NADH fluorescence (FDH is formaldehyde dehydrogenase); at 57.5 µM (top of the series)
Chain of Lysine-specific demethylase 5B (Homo sapiens) (Q9UGL1 whole entry, looked up): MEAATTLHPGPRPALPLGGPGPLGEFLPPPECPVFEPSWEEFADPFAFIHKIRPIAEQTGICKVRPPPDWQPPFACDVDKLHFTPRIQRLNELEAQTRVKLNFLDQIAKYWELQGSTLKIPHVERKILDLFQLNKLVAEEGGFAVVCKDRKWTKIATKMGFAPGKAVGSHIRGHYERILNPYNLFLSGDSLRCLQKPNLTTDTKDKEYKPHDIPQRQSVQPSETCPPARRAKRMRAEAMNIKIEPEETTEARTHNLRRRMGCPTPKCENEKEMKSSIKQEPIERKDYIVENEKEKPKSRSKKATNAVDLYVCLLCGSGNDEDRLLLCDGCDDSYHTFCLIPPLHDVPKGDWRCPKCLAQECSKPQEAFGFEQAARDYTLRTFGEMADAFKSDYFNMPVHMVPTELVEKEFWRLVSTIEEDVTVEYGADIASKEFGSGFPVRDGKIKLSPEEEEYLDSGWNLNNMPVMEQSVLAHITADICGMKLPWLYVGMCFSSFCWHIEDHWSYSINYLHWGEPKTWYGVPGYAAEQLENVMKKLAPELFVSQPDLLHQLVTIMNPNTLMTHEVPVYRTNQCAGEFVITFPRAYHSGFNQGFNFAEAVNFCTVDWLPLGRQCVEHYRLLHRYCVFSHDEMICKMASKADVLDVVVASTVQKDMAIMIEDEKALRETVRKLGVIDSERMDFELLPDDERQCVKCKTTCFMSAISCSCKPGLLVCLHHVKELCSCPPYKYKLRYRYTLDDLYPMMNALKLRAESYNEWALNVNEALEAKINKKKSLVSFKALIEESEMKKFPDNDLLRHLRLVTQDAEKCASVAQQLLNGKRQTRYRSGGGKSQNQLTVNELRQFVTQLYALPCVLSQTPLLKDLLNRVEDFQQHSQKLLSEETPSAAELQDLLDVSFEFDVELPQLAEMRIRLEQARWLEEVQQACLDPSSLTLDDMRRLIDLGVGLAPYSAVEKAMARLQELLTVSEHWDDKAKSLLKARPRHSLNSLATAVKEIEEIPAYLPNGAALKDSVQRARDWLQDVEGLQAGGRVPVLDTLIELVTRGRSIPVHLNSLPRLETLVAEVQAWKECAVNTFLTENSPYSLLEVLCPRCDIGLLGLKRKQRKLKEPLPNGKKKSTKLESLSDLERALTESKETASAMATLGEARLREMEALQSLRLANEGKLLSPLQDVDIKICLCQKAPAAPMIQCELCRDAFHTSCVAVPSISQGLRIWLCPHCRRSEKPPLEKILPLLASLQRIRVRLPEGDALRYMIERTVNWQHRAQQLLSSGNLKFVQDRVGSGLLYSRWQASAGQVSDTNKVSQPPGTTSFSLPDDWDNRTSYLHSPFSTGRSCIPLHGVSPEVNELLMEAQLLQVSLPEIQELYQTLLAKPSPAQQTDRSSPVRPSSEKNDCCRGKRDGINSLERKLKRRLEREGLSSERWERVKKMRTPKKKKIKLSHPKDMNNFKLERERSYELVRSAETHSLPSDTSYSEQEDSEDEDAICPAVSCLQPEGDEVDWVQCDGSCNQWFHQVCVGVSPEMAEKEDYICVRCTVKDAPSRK
Summary of the method: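 KDM5BDeltaAP (200nM final) in 50mM HEPES pH 7.5, 0.01% Tween-20 was preincubated with compound for 10 min at room temperature. A substrate mix of 12.5uM H3K4Me3, 25uM a-ketoglutarate, ascorbate, Fe2+, NAD+ and formaldehyde dehydrogenase was then added. NADH fluorescence (340/450 nm) was read initially and after 30 min.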

SMILES | Potency [1] | Potency [2] | outcome [3] | Potency [4] | Potency [5] | Potency [6] | Potency [7] | Potency [8] | activity, negative = inhibition [9] [%]
CC(C)[C@H](NC(=O)OCc1ccccc1)C(=O)N[C@H](C=O)Cc1ccccc1 (Cbz-Val-Phe-aldehyde) | inactive | inactive | inactive | inactive | inactive | inactive | inactive | inactive | 6.73
C=C1C[C@@]23CC[C@H]4[C@@](C)(CCC[C@@]4(C)C(=O)O)[C@@H]2CC[C@]1(O)C3 | inactive | inactive | inactive | inactive | inactive | inactive | inactive |  | -2.05
NC1(C(=O)O)CCCCC1 | inactive | inactive | inactive | inactive | inactive | inactive | inactive |  | -8.23
NCCS(=O)O | inactive | inactive | inactive | inactive | inactive | inactive | inactive | inactive | -4.01
COc1cc(C(O)C(=O)O)ccc1O (configuration not stated) | inactive | inactive | inactive | inactive | inactive | inactive | inactive | inactive | 
Cn1cc(C(=O)OCC2CCN(CCNS(C)(=O)=O)CC2)c2ccccc21 | inactive | inactive | inactive | inactive | inactive | inactive | inactive | inactive | -6.85
Oc1ccc(Cn2cc[nH]c2=S)cc1 | inactive | inactive | inactive | inactive | inactive | 50.1 µM (active) | inactive |  | -15.9
O=C(O)C1=CCNCC1 | inactive | inactive | inactive | inactive | inactive | inactive | inactive | inactive | -12.8
CCn1c(=O)[nH]c2cc(Cl)c(Cl)cc21 | inactive | inactive | inactive | inactive | inactive | inactive | inactive | inactive | -0.178
CN[C@H](CC(=O)O)C(=O)O | inactive | inactive | inactive | inactive | inactive | inactive | inactive | inactive | 
NC1C=CC=C(C(=O)O)C1 (configuration not stated) | inactive | inactive | inactive | inactive | inactive | inactive | inactive | inactive | -9.6
CCCCCCCCCC[Si](C)(C)CCC(=O)NC(Cc1ccc(C)cc1)c1ccccc1 (configuration not stated) | inactive | inactive | inactive | inactive | inactive | inactive | inactive |  | -3.59
